# Data published in PubChem BioAssay.
# Values joined by “and” are separate entries in the source; they are usually repeats but may differ in a detail not shown here. Identical values can stand only once. Active and inactive are the calls of the source. Unless noted, no stated cut-off is given here; in the data, active means inhibition above about 80%; inactive means the rest.
# Columns and labels:
# [1] = growth inhibition, single agent or in combination, cell-based, chromothripsis tumors, cisplatin or BGB combos (AID 1671449); conditions: LFS_MB_P medulloblastoma cells;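 further: cells exposed for 96 hours; 0% = vehicle DMSO and 100% = killing by high DMSO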
# [2] = growth inhibition, single agent and combos, cell-based, chromothripsis tumors, cisplatin or BGB combos (AID 1671450); conditions: HDN33 neuroblastoma cells, stronger effect = higher value;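 further: cells exposed to compound for four days; 0% = vehicle DMSO and 100% = cell killing by high DMSO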
# [3] = growth inhibition, single agents and combos, ICB984, cell-based, cisplatin or BGB combos, synergistic combos for chromothripsis tumors (AID 1671451; call rule not given here;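 further: cells exposed for 96 hours before readout; 0% = vehicle DMSO and 100% = killing by high DMSO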); conditions: ICB984 medulloblastoma cells, drug combinations, stronger effect = higher value
# [4] = growth inhibition, single agents and combos, LFS_MB_1R, cell-based, cisplatin or BGB combos, synergistic combos for chromothripsis tumors (AID 1671452); conditions: LFS_MB_1R medulloblastoma cells, stronger effect = higher value;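 further: cells exposed for 96 hours before readout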
# [5] = growth inhibition, single agents and combos, HTB85, cell-based, BGB or cisplatin IC20 combos, synergistic combos for chromothripsis tumors (AID 1671453); conditions: HTB85 osteosarcoma cells, drug combinations, stronger effect = higher value;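 further: cells exposed for 96 hours before readout; 0% = vehicle DMSO and 100% = high DMSO killing control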
# [6] = growth inhibition, single agents and combos, CRL2098, cell-based, BGB or cisplatin IC20 combos, synergistic combos for chromothripsis tumors (AID 1671454); conditions: CRL2098 osteosarcoma cells, drug combinations, stronger effect = higher value;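 further: cells exposed for 96 h before readout; 0% = vehicle DMSO and 100% = killing by high DMSO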
# [7] = growth inhibition, single agents and combos, HD-MB03, cell-based, BGB or cisplatin IC20 combos, synergistic combos for chromothripsis tumors (AID 1671455; in the data active means inhibition above about 83%;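 further: 0% = vehicle DMSO and 100% = high DMSO as cytotoxic control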); conditions: HD-MB03 medulloblastoma cells, stronger effect = higher value
# [8] = growth inhibition, single agents and combos, UWB1.289, cell-based, BGB or cisplatin combos, synergistic combos for chromothripsis tumors (AID 1671456); conditions: UWB1.289 ovarian carcinoma cells, stronger effect = higher value;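 further: cells exposed to compound for four days; 0% = vehicle DMSO and 100% = killing by high DMSO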
# [9] = growth inhibition, single agents and combos, LFS_MB_2R, cell-based, cisplatin combos, synergistic combos for chromothripsis tumors (AID 1671457); conditions: LFS_MB_2R medulloblastoma cells, stronger effect = higher value;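 further: cells exposed to compound for four days before readout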
# [10] = growth inhibition, MDA-MB-436, cell-based, BGB or cisplatin combos, synergistic combos for chromothripsis tumors (AID 1671458; call rule not given here;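 further: cells exposed for 96 hours; 0% = vehicle DMSO and 100% = killing by high DMSO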); conditions: MDA-MB-436 breast carcinoma growth inhibition, drug combinations, stronger effect = higher value
# [11] = UWB1.289_BRCA1 ovarian cancer growth, cell-based, BGB or cisplatin combinations (AID 1671459); conditions: UWB1.289 BRCA1 ovarian carcinoma, drug combinations, stronger effect = higher value
# [12] = drug combination toxicity in non-malignant astrocytes – cell-based, BGB or cisplatin IC20 combos, cytotoxicity control for chromothriptic childhood tumor combination screen (AID 1671460); conditions: Human astrocytes, viability inhibition, drug combinations, at 0.5 µM, stronger effect = higher value;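 further: cells exposed to compounds for 96 hours before viability readout; 0% = vehicle and 100% = killing control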
# [13] = BT084 cell growth, single and combined drugs, ICGC_MB145, cisplatin and BGB IC40 combos (AID 1671461); conditions: BT084 medulloblastoma cells, drug combinations, stronger effect = higher value;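 further: cells exposed to drugs for 96 hours; 0% = vehicle DMSO and 100% = high DMSO full killing control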
# [14] = RCMB18 cell growth, single agent and combined, cisplatin and BGB IC40 combos (AID 1671462); conditions: RCMB18 medulloblastoma cells, stronger effect = higher value;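 further: cells exposed to compound for four days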
# [15] = CRL1545 cell growth, single agent and combined, cisplatin and BGB IC20 combos (AID 1671464); conditions: CRL1545 osteosarcoma cells, stronger effect = higher value;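 further: cells exposed to compound for 96 hours before readout; 0% = vehicle DMSO and 100% = high DMSO killing control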
# [16] = measured here: combination with BGB IC40, at 0.05 µM
# [17] = measured here: with BGB IC20 combination, at 0.5 µM
# [18] = measured here: with cisplatin IC20 combination, at 0.5 µM
# [19] = measured here: combination with cisplatin, at 0.5 µM
# [20] = measured here: combination with cisplatin, at 5 µM
smiles,measurement,setting,value
Nc1ccccc1NC(=O)c1cnccn1,inhibition,"[1]; at 0.5 µM, stronger effect = higher value",-12.4% (inactive)
same,inhibition,"[1]; measured here: combination with BGB IC20, at 0.005 µM",-41.6%
same,inhibition,"[1]; measured here: combination with BGB IC40, at 0.005 µM",85.5%
same,inhibition,[1]; [16],-7.35%
same,inhibition,"[1]; measured here: combination with cisplatin, at 0.5 µM, stronger effect = higher value",-18.9%
same,inhibition,"[1]; measured here: combination with cisplatin, at 5 µM, stronger effect = higher value",-28.5%
same,inhibition,"[2]; BGB combo, at 5 µM",-12.4%
same,inhibition,[2]; at 0.5 µM,-14.6% (inactive)
same,inhibition,"[2]; cisplatin combo, at 5 µM",6.5%
same,inhibition,[2]; [17],-34.1%
same,inhibition,[2]; [18],5.82%
same,inhibition,"[2]; single agent, at 5 µM",1.32%
same,inhibition,"[3]; BGB IC20 combo, at 0.005 µM",-16.9%
same,inhibition,"[3]; BGB IC40 combo, at 0.005 µM",-7.68%
same,inhibition,"[3]; BGB IC40 combo, at 0.05 µM",-8.97%
same,inhibition,[3]; at 0.5 µM,-30.1% (inactive)
same,inhibition,"[3]; cisplatin combo, at 0.05 µM",-14.5%
same,inhibition,"[3]; cisplatin combo, at 0.5 µM",-45.8%
same,inhibition,"[3]; cisplatin combo, at 5 µM",-16.9%
same,inhibition,"[3]; measured here: 5 uM single agent, at 5 µM",-10%
same,inhibition,[4]; at 0.5 µM,-27.6% (inactive)
same,inhibition,[4]; [16],-29.7%
same,inhibition,[4]; [19],-55.5%
same,inhibition,[4]; [20],-22%
same,inhibition,[5]; at 0.5 µM,-12.2% (inactive)
same,inhibition,"[5]; measured here: with BGB IC20, at 0.5 µM",-6.35%
same,inhibition,"[5]; measured here: with BGB IC20, at 5 µM",4.3%
same,inhibition,"[5]; measured here: with cisplatin IC20, at 0.5 µM",-15.5%
same,inhibition,"[5]; measured here: with cisplatin IC20, at 5 µM",27.4%
same,inhibition,"[5]; single agent, at 5 µM",-13.3%
same,inhibition,[6]; at 0.5 µM,-55.8% (inactive)
same,inhibition,"[6]; measured here: combination with BGB at IC20, at 0.5 µM",-72.3%
same,inhibition,"[6]; measured here: combination with cisplatin at IC20, at 0.5 µM",-47%
same,inhibition,[7]; at 0.5 µM,-6.67% (inactive)
same,inhibition,"[7]; measured here: combo with BGB at IC20, at 0.5 µM",-7.96%
same,inhibition,"[7]; measured here: combo with cisplatin at IC20, at 0.5 µM",-6.22%
same,inhibition,[8]; at 0.5 µM,12.9% (inactive)
same,inhibition,"[8]; measured here: inhibition with BGB combination, at 0.05 µM",-30.1%
same,inhibition,"[8]; measured here: inhibition with cisplatin combination, at 0.05 µM",-23.2%
same,inhibition,[9]; at 0.5 µM,-19.8% (inactive)
same,inhibition,[9]; [19],-6.3%
same,inhibition,[9]; [20],1.58%
same,inhibition,[10]; at 0.5 µM,-6.35% (inactive)
same,inhibition,"[10]; measured here: BGB combination, at 0.5 µM",-5.5%
same,inhibition,"[10]; measured here: BGB combination, at 5 µM",-1.92%
same,inhibition,"[10]; measured here: cisplatin combination, at 0.5 µM",-13.4%
same,inhibition,"[10]; measured here: cisplatin combination, at 5 µM",-2.01%
same,inhibition,"[11]; BGB combination, concentration series, at 5 µM",22.6%
same,inhibition,[11]; at 0.5 µM,-5.39% (inactive)
same,inhibition,"[11]; cisplatin combination, concentration series, at 5 µM",17%
same,inhibition,[12],3.77% (inactive)
same,inhibition,[12]; measured here: combo with BGB IC20,3.42%
same,inhibition,[12]; measured here: combo with cisplatin IC20,8.86%
same,inhibition,[13]; at 0.5 µM,-7.12% (inactive)
same,inhibition,"[13]; cisplatin combination, at 0.5 µM",-9.24%
same,inhibition,"[13]; cisplatin combination, at 5 µM",-35.5%
same,inhibition,"[13]; measured here: BGB IC40 combination 0.05 uM, at 0.05 µM",-29.6%
same,inhibition,"[13]; single agent, at 5 µM",14.3%
same,inhibition,[14]; at 0.5 µM,-13.8% (inactive)
same,inhibition,"[14]; cisplatin combo, at 5 µM",35.4%
same,inhibition,"[14]; measured here: BGB IC40 combination, at 0.05 µM",-24.6%
same,inhibition,[14]; [19],-43.9%
same,inhibition,"[14]; single agent, at 5 µM",21.9%
same,inhibition,[15]; at 0.5 µM,19.6% (inactive)
same,inhibition,[15]; [17],-5.57%
same,inhibition,[15]; [18],31.1%
same,inhibition,"[15]; single agent, at 0.05 µM",-21.9%
same,inhibition,"[15]; single agent, at 5 µM",32.9%
CCc1c2c(nc3ccc(OC(=O)N4CCC(N5CCCCC5)CC4)cc13)-c1cc3c(c(=O)n1C2)COC(=O)C3(O)CC (stereo not given),inhibition,[1]; [16],-19.5% and -4.73% and -44.6%
same,inhibition,[13]; at 0.5 µM,-22.5% (inactive) and 1.41% (inactive) and -20.7% (inactive)
